# Results reported in PubChem BioAssay (NCATS).
# Inconclusive results are not listed. Activity calls are given as the source filed them. Unless noted, calls come from the whole dose curve; as a rule, active = well fitted curve in the direction sought with a large enough effect; inconclusive = small, poorly fitted or top-dose-only effect, or another doubt; inactive = no such curve, though single readings can be large; an effect the other way counts as inactive or inconclusive.
# Key:
# [1] = Quantitative High-Throughput drug screen in 47 multiple myeloma cell lines against the NCATS MIPE library collection: RPMI8226_ATCC cell viability assay (AID 1919871); note: nearly all actives have a fitted effect of over 30% in size; note: potency is the fitted concentration of half-maximal effect
# Method in brief: (§1)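 Cells were exposed to library compounds for 48 hours, after which ATP was measured by CellTiter-Glo. Signal was taken as median relative luminescence units.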
# [2] = Quantitative High-Throughput drug screen in 47 multiple myeloma cell lines against the NCATS MIPE library collection: OPM2_DSMZ cell viability assay (AID 1919872); note: nearly all actives have a fitted effect of over 30% in size; note: potency is the fitted concentration of half-maximal effect
# Method in brief: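 Inhibition of cell viability is measured here. Each line was plated at 500 cells per well, treated with MIPE 4.0 drugs, kept 48 hours at 37C, then assayed for ATP content by CellTiter-Glo luminescence.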
# [3] = Quantitative High-Throughput drug screen in 47 multiple myeloma cell lines against the NCATS MIPE library collection: KMS28BM_JCRB cell viability assay (AID 1919874); note: nearly all actives have a fitted effect of over 35% in size; note: potency is the fitted concentration of half-maximal effect
# Method in brief: as §1
# [4] = qHTS drug screen for cell cycle checkpoint inhibitors in PARPi-resistant BRCA-mutant ovarian cancer cell lines. (AID 1963452; calls by dose curve); settings: PEO1/OlaR viability, CellTiter-Glo luminescence, 96 h, stronger effect = lower value
# Method in brief: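 PEO1, PEO4 and PEO1/OlaR ovarian cancer cells, 600 per well, exposed 96 h at 37C to a dilution series. Viability read by CellTiter-Glo luminescence, normalized to DMSO and empty wells; activity summarized as Z-AUC.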
# [5] = Quantitative High-Throughput drug screen in 47 multiple myeloma cell lines against the NCATS MIPE library collection: KMS11_JCRBsus cell viability assay (AID 1919873); note: nearly all actives have a fitted effect of over 50% in size; note: potency is the fitted concentration of half-maximal effect
# Method in brief: as §1
# [6] = qHTS for identification of novel therapeutic agents for treatment of microphthalmiaassociated transcription factor (MiT) renal cell carcinoma (RCC) (AID 1963991; calls by dose curve; note: potency is the fitted concentration of half-maximal effect;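 for z-score: curves scaled with 100% = DMSO viability and 0% = empty wells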); settings: CellTiter-Glo, 48 h; for z-score: stronger effect = lower value
# Method in brief: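 UOK109/UOK124/UOK145 (TFE3 fusions, three partners); 500 cells/well; MIPE v4.0, 1912 cpds, 11 conc.; 48 h, 37 C; CellTiter-Glo, 15 min RT; lum. Norm.: DMSO 100%, empty 0%.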
# [7] = qHTS profiling for inhibitors of Plasmodium falciparum proliferation (AID 504749); note: potency is the fitted concentration of half-maximal effect;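 for activity, negative = inhibition: 0% = DMSO vehicle and full inhibition = artemisinin control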; for all read-outs here: nearly all actives have a fitted effect of over 60% in size; settings: P. falciparum in erythrocytes, SYBR Green DNA, 72 h; for activity, negative = inhibition: at 28.7 µM (top of the series)
# Method in brief: (§2)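 Each compound contacts P. falciparum-infected red blood cells for 72 h at 37 C; lysis buffer (Tris, EDTA, saponin, Triton X, SYBR Green I) is added and fluorescence measured next morning; values normalized to controls.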
# [8] = system: 3D7; assay: as above; settings: P. falciparum in erythrocytes, SYBR Green DNA, 72 h; series mostly up to 28.7 µM
# Method in brief: as §2
# [9] = measured here: PEO1 parental Z-AUC
# [10] = TFE3-RCC UOK109 viability, measured here: UOK109 Z-AUC
# [11] = TFE3-RCC viability, measured here: UOK124 Z-AUC
# [12] = TFE3-RCC viability, measured here: UOK145 Z-AUC
smiles,measurement,setting,value
CC1(COc2ccc3c(c2)ncn3-c2ccc3cccc(N4CCC(N)CC4)c3n2)COC1,Potency,[1],20.9 µM (active)
same,Potency,[2],0.743 µM (active)
same,Potency,[3],0.372 µM (active)
same,Z-AUC,[4],0.496 (inactive)
same,Z-AUC,[4]; [9],-0.0934
same,Z-AUC,[4]; measured here: PEO4 Z-AUC,-0.193
Fc1ccc(CNc2ncnc3ccc(F)cc23)cc1,Potency,[1],5.26 µM (active)
same,Potency,[2],2.96 µM (active)
same,Potency,[5],10.5 µM (active)
same,Z-AUC,[4],-0.894 (inactive)
same,Z-AUC,[4]; [9],-1.29
same,Z-AUC,[4]; measured here: PEO4 Z-AUC,-1.17
N#Cc1c(N(CC(=O)O)CC(=O)O)sc(C(=O)O)c1CC(=O)O,Potency,[1],inactive
same,Potency,[2],inactive
same,Potency,[3],inactive
same,Z-AUC,[4],0.439 (inactive)
same,Z-AUC,[4]; [9],0.76
same,Z-AUC,[4]; measured here: PEO4 Z-AUC,0.481
same,z-score,[6]; [10],0.286
same,z-score,[6]; [11],0.354
same,z-score,[6]; [12],0.00458
same,"activity, negative = inhibition",[7]; parasite line A,12.6% (inactive)
same,"activity, negative = inhibition",[7]; parasite line B,0.836% (inactive)
same,Potency,[8],inactive
O=C1C(CCC(O)c2ccc(F)cc2)C(c2ccc(O)cc2)N1c1ccc(F)cc1 (centres undefined),Potency,[1],inactive
same,Potency,[2],inactive
same,Potency,[5],inactive
same,Potency,[3],inactive
same,"activity, negative = inhibition",[7]; parasite line A,3.97% (inactive)
same,"activity, negative = inhibition",[7]; parasite line B,8.1% (inactive)
same,Potency,[8],inactive
CC(C)C[C@@H](N)[C@H](O)C(=O)N[C@H](C(=O)N[C@H](C(=O)N[C@@H](CC(=O)O)C(=O)O)C(C)C)C(C)C,Potency,[1],inactive
same,Potency,[2],inactive
same,Potency,[5],inactive
same,Z-AUC,[4],-0.687 (inactive)
same,Z-AUC,[4]; [9],-0.6
same,Z-AUC,[4]; measured here: PEO4 Z-AUC,-0.277
same,z-score,[6]; [10],0.245
same,z-score,[6]; [11],0.596
same,z-score,[6]; [12],-0.2
CC1=C[C@@H]2[C@@H]([C@@H](O)C[C@@]3(C)[C@H]2C[C@@H](C)[C@]3(O)C(=O)CO)[C@@]2(C)Cc3cnn(-c4ccccc4)c3C=C12,Potency,[1],0.0264 µM (active)
same,Potency,[2],20.9 µM (active)
same,Z-AUC,[4],-1.56 (inactive)
same,Z-AUC,[4]; [9],-0.109
same,Z-AUC,[4]; measured here: PEO4 Z-AUC,-1.25
O=C1NC(=O)C(=Cc2ccc(-c3ccc(F)cc3O)o2)S1,Potency,[1],9.35 µM (active)
same,Potency,[2],inactive
same,Potency,[3],inactive
CCCCn1c(=O)n(Cc2ccccc2F)c(=O)c2[nH]c(Cc3ccc(NC(C)=O)cc3)nc21,Potency,[1],inactive
same,Potency,[2],inactive
same,Potency,[3],inactive
same,Z-AUC,[4],-0.247 (inactive)
same,Z-AUC,[4]; [9],-0.269
same,Z-AUC,[4]; measured here: PEO4 Z-AUC,0.0892
COc1ccc(CCN(C)CCCOc2ccc(S(=O)(=O)c3[nH]c4ccccc4c3C(C)C)cc2)cc1OC,Potency,[1],18.7 µM (active)
same,Potency,[2],inactive
same,Potency,[3],13.2 µM (active)
same,Z-AUC,[4],-0.498 (inactive)
same,Z-AUC,[4]; [9],0.248
same,Z-AUC,[4]; measured here: PEO4 Z-AUC,0.439
CCOc1ccccc1N=Nc1c(C)[nH]n(-c2nc(-c3ccccc3)cs2)c1=O,Potency,[1],2.35 µM (active)
same,Potency,[2],inactive
same,Z-AUC,[4],1.3 (inactive)
same,Z-AUC,[4]; [9],1.25
same,Z-AUC,[4]; measured here: PEO4 Z-AUC,1.22
N#Cc1ccc(Oc2ccc3c(c2)COB3O)cc1,Potency,[1],inactive
same,Potency,[2],inactive
same,Potency,[3],inactive
same,Z-AUC,[4],0.18 (inactive)
same,Z-AUC,[4]; [9],0.583
same,Z-AUC,[4]; measured here: PEO4 Z-AUC,0.594
CN[C@@H](C)[C@H]1[C@H](O)C[C@@]2(C)[C@@H]3CC[C@H]4C(C)(C)[C@@H](NC)CC[C@@]45C[C@@]35CC[C@]12C,Potency,[1],inactive
same,Potency,[2],inactive
same,Potency,[3],inactive
same,Z-AUC,[4],0.117 (inactive)
same,Z-AUC,[4]; [9],0.364
same,Z-AUC,[4]; measured here: PEO4 Z-AUC,0.673
CC[C@]1(O)C[C@H]2CN(CCC3=c4ccccc4=N[C]3[C@@](C(=O)OC)(c3cc4c(cc3OC)N(C)[C@H]3[C@@](O)(C(N)=O)[C@H](O)[C@]5(CC)C=CCN6CC[C@]43[C@@H]65)C2)C1,Potency,[1],0.132 µM (active)
same,Potency,[2],0.0074 µM (active)
same,Potency,"[6]; TFE3-RCC UOK109 viability, active = Z-AUC below -0.8 in all three lines",0.332 µM (active)
same,z-score,[6]; [10],-0.8
same,z-score,[6]; [11],-1.02
same,z-score,[6]; [12],-0.904
COc1c(C)c2c(c(O)c1CC=C(C)CCC(=O)OCCN1CCOCC1)C(=O)OC2,Potency,[1],4.18 µM (active)
same,Potency,[2],13.2 µM (active)
same,Potency,[3],3.32 µM (active)
same,Potency,[7]; parasite line A,7.94 µM (active)
same,Potency,[7]; parasite line B,10 µM (active)
same,Potency,[8],11.2 µM (active)
